These results are taken from PubChem BioAssay (NCATS).

Records with an inconclusive call do not appear. Activity calls are given as the source filed them. The call rests on the fitted dose curve; in most records, active means well fitted cell-killing curve with a large enough effect; inconclusive means small, poorly fitted or top-dose-only effect, or effect the other way; inactive means no such curve, though single readings can be large or run the other way.
Potency means the concentration at half of the fitted maximal effect.

The test is described as follows: Cell Viability - LYMP2-004 (AID 966). Further: nearly all actives have a fitted effect of over 65% in size.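 On activity change, negative = cytotoxicity: plate controls were DMSO only for no effect and tetraoctylammonium bromide control for full effect.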 The settings on record: LYMP2-004 lymphoblastoid cell viability, qHTS; series mostly up to 92.2 µM; activity change, negative = cytotoxicity: at the top concentration. From the text: NIH Chemical Genomics Center [NCGC]
NIH Molecular Libraries Screening Centers Network [MLSCN]
National Institutes of Environmental Health Sciences [NIEHS]
National Toxicology Program [NTP]
We have developed a 1536-well cell-based assay for quantitative high throughput screening (qHTS) against a number of cell lines to determine in vitro cytotoxicity of small molecules. This particular assay uses a human lymphoblastoid cell line (LYMP2-004) purchased from Coriell Institute for Medical Research.
NCGC Assay Protocol Summary:
The CellTiter-Glo luminescent cell viability assay (Promega) is a homogeneous method to measure the number of viable cells in culture. The end point readout of this assay is based on quantitation of intracellular ATP, an indicator of metabolic activity, using the luciferase reaction. Luciferase catalyzes the oxidation of beetle Luciferin to oxyluciferin and light in the presence of ATP. The luminescent signal is proportional to amount of ATP present.
Using the CellTiter-Glo luminescent cell viability assay, the amount of cellular ATP was measured in the lymphoblastoid cell line with complete culture medium following compound treatment for 24 hours. The assay was performed in opaque white Kalypsys 1536-well plates. In the screen, tetraoctylammonium bromide was used as positive control. Library compounds were measured for their ability to cause acute toxicity in the cell line, as reflected by a decrease in intracellular ATP levels, in a concentration-dependent manner. […] AC50 values were determined from concentration-response data modeled with the standard Hill equation.
qHTS protocol for CellTiter Glo lymphoblastoid cellular assay
[Step] [Parameter] [Value] [Description]
1. Reagent; 5 uL; 2500 lymphoblastoid cells/well
2. Time; 5 hr; 37 C incubation
4. Controls; 23 nL; Tetraoctylammonium bromide 6.4pM to 92 uM
5. Time; 24 hr; 37 C incubation
6. Reagent; 5 uL; CellTiter Glo reagent
7. Time; 30 min; Room Temperature
8. Detection; Luminescence; Viewlux plate reader
Keywords: cell viability, cytotoxicity, lymphoblastoid cell line, luminescence, NTPHTS, NTPHTS_NCGC, NIEHS, DSSTox, MLSMR, MLSCN, NIH Roadmap, qHTS, NCGC
Background: Quantitative high-throughput screening tests each substance at several concentrations.
With `CN(C)c1ccc(N=O)cc1`, the Potency was 0.794 µM (active).

Turning to `C#CCO`, the “activity change, negative = cytotoxicity” value was 21.2% (inactive).

As for `O=C(CCl)c1ccccc1`, the Potency was 10 µM (active).

For the compound `OC(c1ccc(Cl)cc1)(c1ccc(Cl)cc1)C(Cl)(Cl)Cl`, the “activity change, negative = cytotoxicity” value is 10.7% (inactive).

Take `C[C@@H]1CC[C@@]2(OC1)O[C@H]1[C@@H](O)[C@H]3[C@@H]4CC[C@H]5C[C@@H](O[C@@H]6O[C@H](CO)[C@H](O[C@@H]7O[C@H](CO)[C@@H](O)[C@H](O[C@@H]8OC[C@@H](O)[C@H](O)[C@H]8O)[C@H]7O[C@@H]7O[C@H](CO)[C@@H](O)[C@H](O[C@@H]8O[C@H](CO)[C@@H](O)[C@H](O)[C@H]8O)[C@H]7O)[C@H](O)[C@H]6O)[C@H](O)C[C@]5(C)[C@H]4CC[C@]3(C)[C@H]1[C@@H]2C`: the Potency was 12.6 µM (active).

For the compound `O=C1C2(Cl)C3(Cl)C4(Cl)C(Cl)(Cl)C5(Cl)C3(Cl)C1(Cl)C5(Cl)C24Cl` (configuration not stated), the Potency was 39.8 µM (active).

On to `c1ccc2cc3c(cc2c1)-c1cccc2cccc-3c12`, for which the “activity change, negative = cytotoxicity” value is 14.1% (inactive).

For the compound `N#CC(Cl)Cl`, the “activity change, negative = cytotoxicity” value is 9.66% (inactive).

Consider `[CH3][Hg][Cl]`, for which the Potency was 3.98 µM (active).

`O=C(O)C1C(C(=O)O)C2(Cl)C(Cl)=C(Cl)C1(Cl)C2(Cl)Cl` (configuration not stated): the “activity change, negative = cytotoxicity” value was 30.6% (inactive).

As for `Cc1ccccc1`, the “activity change, negative = cytotoxicity” value is -7.17% (inactive).

With `FC(F)(F)c1ccc(Cl)cc1`, the “activity change, negative = cytotoxicity” value is -16.5% (inactive).

Consider `CCCCCCCCn1sccc1=O`, for which the Potency was 3.98 µM (active).

Take `Nc1ccccc1C(=O)OCCc1ccccc1`: the “activity change, negative = cytotoxicity” value is 3.01% (inactive).

In the case of `O=Nc1ccc(Nc2ccccc2)cc1`, the Potency was 7.94 µM (active).

For the compound `Clc1ccc(C(c2ccc(Cl)cc2)C(Cl)Cl)cc1`, the “activity change, negative = cytotoxicity” value is -4.12% (inactive).

With `Oc1c(Br)c(Br)c(Br)c(Br)c1Br`, the “activity change, negative = cytotoxicity” value was -21.5% (inactive).

`CC/C(=C(\c1ccccc1)c1ccc(OCCN(C)C)cc1)c1ccc(O)cc1`: the Potency is 50.1 µM (active).

Take `N#CSCSC#N`: the Potency is 6.31 µM (active).

Turning to `c1cc(OCC2CO2)cc(OCC2CO2)c1` (configuration not stated), the Potency is 20 µM (active).

With `O=[N+]([O-])C(Br)Br`, the Potency is 25.1 µM (active).

Take `CC(C)CC(C)Nc1ccc(Nc2ccccc2)cc1` (configuration not stated): the Potency is 25.1 µM (active).
